Laboratory results taken from PubChem BioAssay (Tox21).
Where “and” joins values, the source holds several entries; their conditions need not be identical. Equal entries are not always repeated. Inconclusive results are not listed. A structure can be active in one record and inactive in another. Calls of active or inactive are those of the source. Calls follow the shape of the dose curve; as a rule, active = well fitted curve in the direction sought with a large enough effect in the repeat runs; inconclusive = weak or mixed curves; inactive = no such curve, though single readings can be large; an effect the other way counts as inactive or inconclusive.

How the values were obtained:
[1] = Caspase-3/7 induction in CHO-K1 cells by small molecules, qHTS cell viability counter screen (AID 1346979); also: nearly all actives have a fitted effect of over 35% in size; also: potency is read from the fitted curve at half-maximal effect
In short: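 In the same wells as the caspase read, viability of compound-treated wild-type CHO-K1 cells was assessed using CellTiter-Fluor, added after 16hr at 37C and measured by fluorescence following 1hr further incubation.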

[2] = Caspase-3/7 induction in CHO-K1 cells by small molecules, qHTS assay (AID 1346980); also: nearly all actives have a fitted effect of over 15% in size; also: potency is read from the fitted curve at half-maximal effect
In short: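 Wild-type cells were seeded at 1,500 per well and settled 5 hr at 37 C, 5% CO2, then exposed to DMSO-dissolved compounds for 17 hr. Caspase-Glo 3/7 reagent was added, and luminescence was read after 30min at room temperature.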

[3] = Caspase-3/7 induction in HepG2 cells by small molecules, qHTS cell viability counter screen (AID 1346981); also: nearly all actives have a fitted effect of over 30% in size; also: potency is read from the fitted curve at half-maximal effect; as to activity change, negative = cytotoxicity: series mostly up to about 92 µM
In short: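 HepG2, WT, 2,000 cells/well; 5 hr pre-incubation 37 C/5% CO2; compound pin-transferred from DMSO; 16 hr exposure; CellTiter-Fluor, 1 hr; fluorescence read.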

[4] = target: Nuclear receptor subfamily 1 group I member 2 (Homo sapiens) (UniProt O75469); assay: Human pregnane X receptor (PXR) small molecule agonists, qHTS assay (AID 1346982); also: nearly all actives have a fitted effect of over 35% in size; also: potency is read from the fitted curve at half-maximal effect
Nuclear receptor subfamily 1 group I member 2 (Homo sapiens), sequence (O75469 whole entry, looked up): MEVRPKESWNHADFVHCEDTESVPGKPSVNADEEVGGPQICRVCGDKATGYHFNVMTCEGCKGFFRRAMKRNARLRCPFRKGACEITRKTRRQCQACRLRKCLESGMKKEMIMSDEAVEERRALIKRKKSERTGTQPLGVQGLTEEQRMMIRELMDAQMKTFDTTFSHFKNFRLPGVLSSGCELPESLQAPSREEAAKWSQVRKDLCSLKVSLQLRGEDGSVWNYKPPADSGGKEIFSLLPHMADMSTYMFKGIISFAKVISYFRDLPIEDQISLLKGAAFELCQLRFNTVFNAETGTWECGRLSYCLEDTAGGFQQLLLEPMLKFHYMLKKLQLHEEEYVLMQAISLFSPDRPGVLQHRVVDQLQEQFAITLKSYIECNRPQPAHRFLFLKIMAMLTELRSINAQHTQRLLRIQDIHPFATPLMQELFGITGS
In short: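 Luciferase signal from ONE-Glo (30 min, room temperature) measured activation of hPXR-driven CYP3A4 reporter expression in PXR-Luc HepG2 cells treated with compounds for 24 hr at 37 C.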

[5] = target: Nuclear receptor subfamily 1 group I member 2 (Rattus norvegicus) (UniProt Q9R1A7); assay: Rat pregnane X receptor (rPXR) activation by small molecules, qHTS assay (AID 1346983); details: rPXR luciferase reporter cells, One-Glo luminescence, 24 h; stronger effect = higher value; also: nearly all actives have a fitted effect of over 20% in size
Nuclear receptor subfamily 1 group I member 2 (Rattus norvegicus), sequence (Q9R1A7 whole entry, looked up): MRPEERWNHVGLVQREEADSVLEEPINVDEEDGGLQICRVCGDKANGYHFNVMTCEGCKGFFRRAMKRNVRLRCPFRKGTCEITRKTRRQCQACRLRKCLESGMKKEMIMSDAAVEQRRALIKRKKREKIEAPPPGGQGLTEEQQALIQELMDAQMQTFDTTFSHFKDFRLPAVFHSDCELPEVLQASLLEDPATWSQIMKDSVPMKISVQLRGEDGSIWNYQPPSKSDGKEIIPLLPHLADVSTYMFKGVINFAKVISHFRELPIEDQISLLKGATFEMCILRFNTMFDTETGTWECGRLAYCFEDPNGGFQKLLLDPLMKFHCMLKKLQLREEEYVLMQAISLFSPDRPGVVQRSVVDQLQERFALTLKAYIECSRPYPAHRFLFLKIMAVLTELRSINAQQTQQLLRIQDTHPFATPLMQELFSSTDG
In short: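 Cell-based rPXR luciferase reporter assay, 2,000 cells per well, rested 5hr at 37 C before compound addition in DMSO, then 24 hr at 37 C. One-Glo reagent was added and luminescence read after 30 min at room temperature.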

[6] = target: Nuclear receptor subfamily 1 group I member 2 (Homo sapiens) (UniProt O75469); assay: CYP3A4 induction through human pregnane X receptor (PXR) by small molecules, qHTS assay (AID 1346984); also: nearly all actives have a fitted effect of over 40% in size; also: potency is read from the fitted curve at half-maximal effect
In short: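 Luminescence readout: luciferase signal after One-Glo (30 min, room temperature), following 3 h at 37C with 3uM final Luciferin-IPA P450 substrate. Cells were DPX-2 (HepG2, PXR/CYP3A4-luc co-transfected) dosed for 24 h.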

[7] = target: Nuclear receptor subfamily 1 group I member 2 (Homo sapiens) (UniProt O75469); assay: Human pregnane X receptor (PXR) activation by small molecules, qHTS assay (AID 1346985); also: nearly all actives have a fitted effect of over 40% in size; also: potency is read from the fitted curve at half-maximal effect
In short: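 DPX-2 cells (HepG2 co-transfected with a PXR response element and a CYP3A4-promoter luciferase construct) were seeded at 2,000 per well, rested 5 hr at 37C, then exposed to DMSO-dissolved compounds for 24 hr. Activation was read as luciferase luminescence.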

[8] = target: Cytochrome P450 2C9 (Homo sapiens) (UniProt P11712); assay: Cytochrome P450 Family 2 Subfamily C Member 9 (CYP2C9) small molecule antagonists: luciferase reporter qHTS assay (AID 1671198); also: nearly all actives have a fitted effect of over 50% in size; also: potency is read from the fitted curve at half-maximal effect; as to activity change, negative = inhibition: series mostly up to about 120 µM
Cytochrome P450 2C9 (Homo sapiens), sequence (P11712 whole entry, looked up): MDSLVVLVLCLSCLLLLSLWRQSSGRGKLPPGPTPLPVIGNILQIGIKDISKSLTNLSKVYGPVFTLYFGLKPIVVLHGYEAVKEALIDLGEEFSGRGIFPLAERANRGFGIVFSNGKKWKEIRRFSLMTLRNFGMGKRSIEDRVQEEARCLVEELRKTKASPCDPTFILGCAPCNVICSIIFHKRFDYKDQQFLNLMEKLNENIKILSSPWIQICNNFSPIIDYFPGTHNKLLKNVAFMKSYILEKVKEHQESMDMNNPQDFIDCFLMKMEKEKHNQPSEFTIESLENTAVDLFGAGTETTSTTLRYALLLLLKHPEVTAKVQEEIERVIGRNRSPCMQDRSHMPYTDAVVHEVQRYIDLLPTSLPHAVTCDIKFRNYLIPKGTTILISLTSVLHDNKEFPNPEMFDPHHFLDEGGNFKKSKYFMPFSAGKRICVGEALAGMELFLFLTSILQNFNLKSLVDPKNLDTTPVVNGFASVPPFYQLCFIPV
In short: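 CYP2C9 activity was measured with a P450-Glo proluciferin substrate. Enzyme–substrate mix was held with compound for 10 min at room temperature, then NADPH regeneration solution was added for 1 h at 37C. Luciferin product was read as luminescence.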

[9] = target: Cytochrome P450 2D6 (Homo sapiens) (UniProt P10635); assay: Cytochrome P450 Family 2 Subfamily D Member 6 (CYP2D6) small molecule antagonists: luciferase reporter qHTS assay (AID 1671196); also: nearly all actives have a fitted effect of over 50% in size; also: potency is read from the fitted curve at half-maximal effect; as to activity change, negative = inhibition: series mostly up to about 120 µM
Cytochrome P450 2D6 (Homo sapiens), sequence (P10635 whole entry, looked up): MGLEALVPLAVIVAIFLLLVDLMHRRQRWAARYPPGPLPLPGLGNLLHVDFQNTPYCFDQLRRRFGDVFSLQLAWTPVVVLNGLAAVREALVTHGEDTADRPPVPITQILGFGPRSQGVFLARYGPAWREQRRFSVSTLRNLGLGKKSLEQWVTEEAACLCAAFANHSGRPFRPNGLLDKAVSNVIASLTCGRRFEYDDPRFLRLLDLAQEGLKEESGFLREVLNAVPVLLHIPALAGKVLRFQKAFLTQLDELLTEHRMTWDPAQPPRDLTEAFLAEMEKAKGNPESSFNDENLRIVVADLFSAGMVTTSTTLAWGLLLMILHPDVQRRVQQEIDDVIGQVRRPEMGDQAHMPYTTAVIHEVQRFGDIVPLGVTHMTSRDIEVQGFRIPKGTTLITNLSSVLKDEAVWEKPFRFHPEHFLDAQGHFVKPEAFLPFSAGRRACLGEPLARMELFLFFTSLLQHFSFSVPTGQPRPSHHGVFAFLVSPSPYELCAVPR
In short: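 Read-out is luminescence from luciferin formed by CYP2D6 turnover of a proluciferin substrate, recorded as relative luminescence units. Reactions ran 1 h at room temperature after NADPH regeneration solution was added.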

[10] = target: Cytochrome P450 2C19 (Homo sapiens) (UniProt P33261); assay: Cytochrome P450 Family 2 Subfamily C Member 19 (CYP2C19) small molecule antagonists: luciferase reporter qHTS assay (AID 1671197); also: nearly all actives have a fitted effect of over 65% in size; also: potency is read from the fitted curve at half-maximal effect; as to activity change, negative = inhibition: series mostly up to about 120 µM
Cytochrome P450 2C19 (Homo sapiens), sequence (P33261 whole entry, looked up): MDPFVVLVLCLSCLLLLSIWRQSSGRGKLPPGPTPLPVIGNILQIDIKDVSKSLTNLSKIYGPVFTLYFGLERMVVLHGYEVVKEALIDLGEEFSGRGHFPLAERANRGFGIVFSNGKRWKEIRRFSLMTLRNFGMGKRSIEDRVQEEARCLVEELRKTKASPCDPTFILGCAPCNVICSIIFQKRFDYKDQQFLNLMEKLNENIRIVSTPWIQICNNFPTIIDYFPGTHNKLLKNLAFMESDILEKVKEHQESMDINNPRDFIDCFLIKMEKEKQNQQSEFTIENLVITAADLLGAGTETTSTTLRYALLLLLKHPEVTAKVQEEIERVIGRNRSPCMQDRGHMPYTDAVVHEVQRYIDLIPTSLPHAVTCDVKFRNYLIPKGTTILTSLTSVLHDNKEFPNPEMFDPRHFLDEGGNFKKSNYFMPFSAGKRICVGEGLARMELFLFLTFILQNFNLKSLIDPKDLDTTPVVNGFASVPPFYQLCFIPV
In short: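 Enzyme-substrate mix with proluciferin substrate (P450-Glo CYP2C19 system) preincubated with compounds 10 min at room temperature; NADPH regeneration solution added, 37C for 1 h; detection reagent stops reaction, luminescence read after 20 min. Ketoconazole positive control.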
% is scaled to controls: 0 for no effect and ±100 for the full control effect.

CCCCCCCCCCC[C@@H](C[C@@H]1OC(=O)[C@H]1CCCCCC)OC(=O)[C@H](CC(C)C)NC=O
inactive: Potency [2] | Potency [3] | Potency [4] | max activation [5] -3.72% | Potency [6] | Potency [7]
active: Potency [1] 16.8 µM | Potency [8] 2.75 µM

CCCCC/C=C\C/C=C\CCCCCCCC(=O)O
22.1 µM (active) and inactive: Potency [10]
active: Potency [1] 60.1 µM | Potency [4] 60.1 µM | Potency [9] 31.2 µM | Potency [8] 35 µM and 31.7 µM
inactive: Potency [2] | Potency [3] | max activation [5] -4.54% | Potency [6] | Potency [7]

O=C1NC(=O)[C@@H]2CC=CC[C@H]12
inactive: Potency [1] | Potency [2] | Potency [3]

CCCC(=O)OC(C)(C)Cc1ccccc1
inactive: Potency [1] | Potency [2] | Potency [3]

CN(C)C(=O)COC(=O)Cc1ccc(OC(=O)c2ccc(N=C(N)N)cc2)cc1
inactive: Potency [1] | Potency [2] | Potency [3] | Potency [4] | max activation [5] -2.55% | Potency [6] | Potency [7] | Potency [9] | Potency [10] | Potency [8]

CCCCCCCCCCCCOCCOCCOCCOCCOCCOCCOCCOCCOCCO
active: Potency [1] 11.9 µM | Potency [3] 29.8 µM | Potency [4] 7.5 µM | Potency [8] 15.5 µM
inactive: Potency [2] | max activation [5] -18.4% | Potency [6] | Potency [7] | Potency [9]

COc1ccc2cc1Oc1ccc(cc1)C[C@H]1c3c(cc4c(c3Oc3cc5c(cc3OC)CCN(C)[C@@H]5C2)OCO4)CCN1C
inactive: Potency [2] | max activation [5] -17.4% | Potency [10]
active: Potency [1] 29.8 µM | Potency [3] 26.6 µM | Potency [4] 9.44 µM | Potency [6] 10 µM | Potency [9] 15.5 µM | Potency [8] 30.9 µM

CCCCCCCC/C=C\CCCCCCCCN
active: Potency [9] 1.55 µM | Potency [10] 4.36 µM | Potency [8] 38.9 µM
inactive: Potency [1] | Potency [2] | Potency [3] | Potency [4] | max activation [5] -1.07% | Potency [6] | Potency [7]

Nc1nc2c(ncn2COCCO)c(=O)[nH]1
inactive: Potency [1] | Potency [2] | Potency [3] | Potency [4] | max activation [5] -0.779% | Potency [6] | Potency [7] | Potency [10] | Potency [8]

CCCCCCCCCCCCCC[N+](C)(C)C
inactive: Potency [2] | Potency [4] | max activation [5] -17% | Potency [6] | Potency [7] | Potency [8]
active: Potency [1] 59.1 µM and 38.5 µM | Potency [3] 61.1 µM | Potency [9] 3.06 µM and 3.17 µM and 3.47 µM | Potency [10] 63.2 µM

O=C(O)c1cc(=O)c2ccccc2o1
inactive: Potency [1] | Potency [2] | Potency [3] | Potency [4] | max activation [5] -0.583% | Potency [6] | Potency [7] | Potency [9] | Potency [10] | Potency [8]

CCC(C)[O-].CCC(C)[O-].CCOC(=O)/C=C(/C)[O-].[Al+3]
inactive: Potency [1] | Potency [2]

C[C@@H](O)[C@H](N)C(=O)O
inactive: activity change, negative = cytotoxicity [1] -0.658% [at 19 µM] | caspase-3/7 activation [2] -0.26% [at 19 µM] | activity change, negative = cytotoxicity [3] -2.32% [at 19 µM] | activation [4] -12.7% [at 19 µM] | max activation [5] -1.79% | Potency [6] | Potency [7] | activity change, negative = inhibition [9] -2.59% [at 23.6 µM] | activity change, negative = inhibition [10] 6.88% [at 23.6 µM] | activity change, negative = inhibition [8] 17.9% [at 23.6 µM]

Cc1c(C)c2c(c(C)c1OC(=O)c1cccnc1)CC[C@@](C)(CCC[C@H](C)CCC[C@H](C)CCCC(C)C)O2
inactive: Potency [1] | Potency [2] | Potency [3] | Potency [4] | max activation [5] 0.296% | Potency [6] | Potency [7] | Potency [9] | Potency [10] | Potency [8]

Cc1cccc(C(=O)O)c1O
inactive: Potency [1] | Potency [2] | Potency [3] | Potency [4] | max activation [5] -0.388% | Potency [6] | Potency [7] | Potency [9] | Potency [10] | Potency [8]

Cc1ccc(C(C)C)cc2c(C)ccc1-2
inactive: Potency [1] | Potency [2] | Potency [3] | Potency [6] | Potency [9]
active: Potency [4] 10.6 µM | Potency [7] 22.4 µM

CCN(CC)C(=O)c1cc(S(=O)(=O)Cc2ccccc2)c(N2CCC(c3ccccc3)CC2)cc1N(CC)CCN(C)C
active: Potency [1] 21.4 µM | Potency [2] 24.1 µM | Potency [3] 17 µM | Potency [4] 3.4 µM

Nc1nc(N)nc(-c2cc(Cl)ccc2Cl)n1
inactive: Potency [1] | Potency [2] | Potency [3] | Potency [4] | max activation [5] -2.66% | Potency [6] | Potency [7] | Potency [9] | Potency [10] | Potency [8]

CCc1ccc(Br)cc1
inactive: Potency [1] | Potency [2] | Potency [3] | Potency [4] | Potency [9] | Potency [10] | Potency [8]

CCCCCc1ccc(Cl)cc1
inactive: Potency [1] | Potency [2] | Potency [3] | Potency [4] | Potency [9] | Potency [10]

CC[C@H](C)COC(=O)/C=C/c1ccc(N=Cc2ccc(OC)cc2)cc1
inactive: Potency [2] | Potency [3]
active: Potency [1] 61 µM | Potency [4] 30.6 µM | Potency [9] 70.9 µM | Potency [10] 0.893 µM | Potency [8] 5.63 µM

Cc1cccc(C)c1NC(=O)c1ccc(N)cc1
inactive: Potency [1] | Potency [2] | Potency [3] | Potency [4] | Potency [9] | Potency [10] | Potency [8]

O=C(O)[C@H](O)[C@@H](O)[C@H](O[C@@H]1O[C@H](CO)[C@H](O)[C@H](O)[C@H]1O)[C@H](O)CO
inactive: Potency [1] | Potency [2] | Potency [3] | Potency [4] | Potency [9] | Potency [10] | Potency [8]
